What was measured:
Test in all cases: PBM binding z-score (relative to random genomic background probes); higher = stronger binding; sequences stand for … in GC…GCGATTGACAGCGTAGAATGAAGG
[1] = tested on: PPARg:RXRa DBDmut IVT, anti-RXR (DBD mutation: RXRa K156A/R161A, NR concentration 270 nM, RXRa partner concentration 90 nM)
In short: (§1)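 The probes on custom Agilent 4×180K protein-binding microarrays were double-stranded, with 34-nt variable regions bearing direct-repeat seeds, single-nucleotide variants, half-site ablations and random human genomic background sequences. Incubation lasted 1 h with ligand-free nuclear receptor dimers in PBS pH 7.4, 2% milk, 0.02% Triton X-100, 1 mM DTT, 0.2 mg/mL BSA and 0.4 mg/ml salmon testes DNA. Antibodies against each partner (one per run) detected bound dimers, and fluorescence scans were regression-normalized. Binding z-scores take the random background probes as reference.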

[2] = tested on: PPARg:RXRa IVT, anti-PPARg (NR concentration 270 nM, RXRa partner concentration 90 nM)
In short: as §1

[3] = tested on: PPARg DBDmut:RXRa IVT, anti-PPARg (DBD mutation: PPARg1 K132A/R137A, NR concentration 270 nM, RXRa partner concentration 90 nM)
In short: as §1

[4] = tested on: PPARg DBDmut IVT, anti-PPARg (DBD mutation: PPARg1 K132A/R137A, NR concentration 270 nM)
In short: as §1

[5] = tested on: PPARg homodimer (NR concentration 180 nM)
In short: as §1

[6] = tested on: PXR:RXRa (NR concentration 270 nM, RXRa partner concentration 90 nM)
In short: as §1

[7] = tested on: PXR homodimer (NR concentration 270 nM)
In short: as §1

[8] = tested on: RARa:RXR (NR concentration 270 nM, RXRa partner concentration 90 nM)
In short: as §1

[9] = tested on: RARa homodimer (NR concentration 270 nM)
In short: as §1

[10] = tested on: RARb:RXRa (NR concentration 270 nM, RXRa partner concentration 90 nM)
In short: as §1

Sequence	PBM binding z-score [1]	PBM binding z-score [2]	PBM binding z-score [3]	PBM binding z-score [4]	PBM binding z-score [5]	PBM binding z-score [6]	PBM binding z-score [7]	PBM binding z-score [8]	PBM binding z-score [9]	PBM binding z-score [10]
TGAATGAGGTTATAAGATCAAGGAACGTTGCAAA	1.04	1.84	0.592	0.326	0.811	0.776	-0.0343	1.37	0.338	1.18
CCTGCTGGGCCAAAAAGGTCATTGATGCCGATAA	0.633	1.32	-0.602	-0.914	3.24	4.99	3.34	5.41	0.138	3.89
CCTAACGGGTCAAGGTTATAGCACGGGTGGTACG	0.873	2.74	-0.204	-0.102	2.32	2.84	0.496	3.76	1.14	3.9
ATCTCTAGGTAAAAGTTCAGTGATTCCCGAGGAT	2.14	3.78	1.64	0.678	1.31	1.97	1.49	1.61	0.97	2.32
ATCTCTAGGTAAAGTTCAGTTAAAGATCGATAGA	2.25	2.63	1.03	0.905	2.02	2.33	1.72	1.81	1.83	2.78
TATACAGGGTCAAAGGACAGAGTACGAATGTCGA	2.27	4.9	3.23	2.81	2.18	3.68	1.01	4.56	1.66	4.55
AGAACGAGGGCAATGAGTTGTTAGCACGGGTGGC	3.51	2.66	0.326	-0.308	-0.355	0.859	1.26	0.0367	-0.253	2.13
GCTCCGAGGACAAGGTCAGAGCTTTGTCCGTAGA	0.525	0.632	-1.51	-1.01	0.305	1.55	-0.543	1.76	-0.762	3.33
GTGCCAAGGTGAATAGGTCGTTGATGAGTAGGCG	2.01	2.66	0.113	-0.755	1.02	0.425	0.19	1.38	0.262	2.09
CAGACTAGGTCACCGGAAGGTCAAAGTCCGCATG	7.28	7.61	0.753	0.84	6.86	5.81	1.7	6.81	2.04	5.34
AGTCACAGTTCAGGACGAGGTAACGTAAAGCACG	-0.095	0.996	0.513	0.376	0.443	1.13	0.45	1.52	0.51	2.08
ACCGAAAGGTCGAGGTGAGTATAGAGAAAGGGAA	0.771	2.17	0.276	0.807	1.13	2.31	0.286	3	0.981	4.17
GCAGACAGGTGAAACGCCGGTAACTCAGGGTGGC	0.72	0.227	-0.163	-1.53	-0.427	-0.468	-0.822	0.0984	-1.03	0.606
GCAGACAGGTGAAACGCAGGTAACTCAGGGTGGC	0.989	0.639	-1.03	-0.587	-0.666	-0.437	-0.625	0.284	-0.853	0.575
CCTTACGGGTCACTCCAGGTTATAACATCGGAGT	2.06	3.72	1.23	0.622	1.05	4.66	0.462	3.51	-0.23	3.67
CAAACTAGGTCACAGAGGTGAAAGTCCGTGCGTA	8.61	8.94	5.86	4.85	2.36	3.51	0.909	4.08	0.879	4.42
ACTCGGAGGACAAAGATCAGAGCTACGCCAGTGA	0.131	-0.127	-1.09	-0.113	-0.398	-0.522	-0.433	-0.384	-0.637	0.778
ATATGTAGGTTACAGCCGGGTCATTCAGGCTATG	7.69	7.35	1.69	1.39	1.97	3.43	1.66	3.51	0.487	2.26
TCGATTAGGTTAGTCGGGGCATTCAGCCAACATA	2.2	0.996	0.0217	-0.0761	0.302	0.39	0.0297	0.45	-0.0114	0.705
TCTCGGAGGACACGAAGGTTAGAGCTTTCCAGAG	0.921	0.171	-0.626	-1.17	-0.693	0.0364	-0.704	0.0543	-1.13	1.88
CCAGACAGGTGAGATGGTAACTCAGCCTCGATTA	0.95	0.00345	-0.391	-0.721	0.16	-0.343	0.189	-0.347	0.738	0.229
GCAGACAGTTGAAACGCAGGTAACTCAGGGTGGC	-0.661	-0.74	-1.02	-0.586	-0.714	-0.372	-0.779	0.0801	-0.512	-0.0972
CTCGAAAGGTCGTGCTCAGGTGAGTGTACCAAAC	1.29	1.94	-0.0151	0.438	1.83	3.52	0.0812	4.32	0.202	4.01
AATATTAGTTGACTTAGGGCAACCGATACGACGC	0.114	0.435	1.41	0.654	0.835	0.143	0.976	0.751	1.92	0.721
